Screening results: PubChem BioAssay, several laboratories
Platelet DG rel: inhibitors of platelet dense granule secretion, primary screen, cell-based, MLPCN, human platelets; human platelet-rich plasma, SFLLRN dense granule ATP release, luminescence; inhibition, %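 (compounds screened at 7.5 µM in platelet-rich plasma)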; 300,000 compounds, 0.22% hits; AID 1663, 2009;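 active = mean replicate score, as percent of positive control, at or above 50; inconclusive = mean below 50 but at least one replicate at or above 50; inactive = mean and every replicate below 50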
PolyA inh: polyadenylation inhibitors in yeast reporter cells, primary screen, luminescence, S. cerevisiae; S. cerevisiae SKY197-pL101 polyadenylation reporter, beta-gal luminescence; efflux-impaired pdr1/pdr3 knockout yeast; score 100 = 6 SD above DMSO; 300,000 compounds, 0.02% hits; activity score, % at 12 µM;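 active = lowest replicate activity score at least 50, where 100 means six control SD above control mean; inconclusive = lowest score under 50 but half or more replicates reach 50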;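 also: yeast exposed to compound for 9 h at 30 °C; higher score means more reporter readthrough which indicates perturbed polyadenylation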
Calb FLC: C. albicans growth inhibition with fluconazole, primary screen, CaCi-2 strain, Alamar Blue fluorescence. C. albicans CaCi-2 (fluconazole-resistant clinical isolate) + fluconazole, 48 h. growth inhibition, % (test concentration not listed). 300,000 compounds, 0.57% hits;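 active = growth inhibition above about 58% in most replicates, limit read from the data, passing the limit was not always enough; inconclusive = exactly half the replicates above a set limit; inactive = most replicates below a set limit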;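 also: all wells also contain fluconazole at 8 µg/ml as a sub-toxic cotreatment; 0% = median of DMSO wells and 100% = median of geldanamycin control wells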
SKKanGAS inh: S. pyogenes SKKanGAS growth inhibitors in kanamycin, primary screen, streptokinase expression inhibitor project, SKKanGAS strain, BacTiter-Glo luminescence. 6 h. inhibition, % at 7.5 µM. 300,000 compounds, 1.3% hits. AID 1662, 2009;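 active = mean replicate score, as percent of positive control median, at least 50; inconclusive = mean below 50 but one replicate at or above 50; inactive = mean and every replicate below 50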;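 also: strain carries kanamycin resistance gene driven by streptokinase promoter and grows in 40 µg/ml kanamycin; loss of luminescence reflects streptokinase promoter inhibition or plain growth inhibition; 0% = median of DMSO wells and 100% = positive control at its reference dose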
Yeast superoxide: reduction of superoxide in aged yeast, primary screen, HTS. S. cerevisiae aged cells, superoxide DHE fluorescence; hits give low values. superoxide response (% of plate mean), % at 10 µM. 330,000 compounds, 0.18% hits;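 active = superoxide response under a set limit, about three screen SD below normal, cut at about 65% in these data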;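 also: yeast aged for seven days with compound at 30 °C before DHE staining; 100% = average MFI of all compound-treated wells on the plate with controls excluded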
* marks the source's active call; other numbers are inactive results; i = inactive; ? = inconclusive; . = no result shown. The list is not random: actives were taken first. Their share in the collection is about 2%.

SMILES | Platelet DG rel | PolyA inh | Calb FLC | SKKanGAS inh | Yeast superoxide
CC(NS(C)(=O)=O)C(c1cccs1)N1CCN(Cc2ccccc2)CC1 (stereo unspecified) | 65.3* | -11.9 | 3.5 | -2.9 | 89.3
O=C(Nc1ccccc1Cc1ccccc1)c1ccccc1NS(=O)(=O)c1ccc(Cl)s1 | 5.9 | -37.9 | ? | 117.2* | 99.8
CCCc1ccc(C2C3=C(CC(C)(C)CC3=O)NC3=C2C(=O)c2ccccc23)cc1 (stereo unspecified) | 3.0 | -10.7 | 105.5* | 26.1 | 86.5
O=C(NC(=S)Nc1ccc(Cl)cn1)C(c1ccccc1)c1ccccc1 | 9.6 | -44.4 | -19.4 | 76.9* | 88.6
COC(=O)N/N=C\c1c(C)[nH]n(-c2ccccc2)c1=O | 1.1 | -7.3 | 16.7 | 0.7 | 102.1
NS(=O)(=O)c1ccc(NNC(=O)c2sccc2Cl)cc1 | -10.2 | -2.1 | -9.9 | -6.0 | 115.6
Cc1ccc(NC(=O)c2ccccc2NS(=O)(=O)c2ccc(Cl)s2)cc1 | 3.6 | 11.8 | 78.5* | 45.1 | 97.2
CCOc1nc(Nc2ccc([N+](=O)[O-])cc2)nc(NC(C)(C)C)n1 | 8.0 | -7.2 | -1.8 | -6.7 | 101.0
Oc1c(C(c2ccccc2Cl)N2CCCC2)ccc2cccnc12 (stereo unspecified) | -6.4 | -41.7 | 105.2* | 76.4* | 87.0
COc1cc2cc(C(=O)N3CCN(Cc4ccc5c(c4)OCO5)CC3)c(=O)oc2cc1OC | 4.9 | -1.3 | -3.4 | 5.3 | 103.8
COc1cc(C2CC(=O)Oc3c(C(CCN4CCN(c5ccccc5)CC4)c4ccc(N(C)C)cc4)c(OC)cc(OC)c32)cc(OC)c1OC (stereo unspecified) | -2.7 | -7.6 | -12.0 | 6.5 | 97.1
Cc1csc(NC(=O)CCCNC(=O)c2ccc(Cl)cc2)n1 | . | . | . | . | 84.8
O=[N+]([O-])c1ccc(O)c(/C=N/Nc2nn[nH]n2)c1 | -4.4 | -31.8 | 37.3 | -2.4 | 99.0
C/C(=N\NC(=O)c1cc(C2CC2)nc2ccccc12)c1ccc(O)cc1O | 5.1 | 2.8 | 101.5* | 4.5 | 88.0
O=C(NNc1ccc(Cl)cc1)c1c(F)cccc1Cl | -3.5 | -1.2 | 82.6* | -12.2 | 84.4
NC(=O)c1cc(S(=O)(=O)NCCc2ccc(Cl)cc2)cs1 | -17.7 | -5.8 | 2.0 | 10.1 | 82.2
CCC1(CC)NC(=O)N(CC(=O)OC(C)C(=O)Nc2ccc(NC(C)=O)cc2)C1=O (stereo unspecified) | -1.5 | 2.5 | -5.0 | -8.8 | 116.9
CN1CCN(C2=Cc3ccc(Cl)cc3Sc3ccc(F)cc32)CC1 | -7.9 | 3.6 | 28.8 | 60.3* | 69.5
Cc1ccc(N=Nc2ccc(O)c(P(=O)(c3ccccc3)c3ccccc3)c2)cc1 | -0.1 | 15.4 | -1.8 | 49.7* | 97.8
CN1CCN(C(=O)c2ccc3c(c2)N(C)C(=O)/C(=C/c2cccc(Cl)c2)S3)CC1 | 6.4 | -5.7 | 19.3 | 36.9 | 123.1
CC(NC(=O)CCNC(=O)c1ccco1)c1ccccc1 (stereo unspecified) | -2.0 | -10.3 | -2.4 | -4.8 | 97.1
O=C(Nc1nnc(-c2ccc(Br)cc2)o1)c1cccc(N2C(=O)CCC2=O)c1 | -4.2 | -11.5 | 7.3 | 87.6* | 105.2
Cc1ccccc1NC(=O)c1c2c(nc3ccccc13)CCC2 | -11.3 | -1.4 | -14.6 | -11.2 | 96.0
CCOc1ccc(N2CC(C(=O)NCCc3ccc(F)cc3)CC2=O)cc1 (stereo unspecified) | 4.8 | 13.7 | -1.1 | -2.2 | 109.2
Cc1ccc(S[C@@H](CCN2CC[C@H](C(C)(C)C)CCC2=O)c2ccccc2)cc1 | 3.9 | -4.4 | -11.8 | 75.8* | 107.8
SMILES | Platelet DG rel | PolyA inh | Calb FLC | SKKanGAS inh | Yeast superoxide
CN(C)c1cc(N/N=C/c2ccc(Cl)cc2)nc(N(C)C)n1 | 9.0 | -16.4 | 97.7* | -20.9 | .
CCC(=O)N1c2ccc(S(=O)(=O)N3CCN(c4cc(C)ccc4C)CC3)cc2CC1C (stereo unspecified) | 15.9 | 23.2 | 13.6 | 21.2 | 91.4
Oc1c(Cl)cc(Cl)cc1/C=N/NC(=S)NC1CC2C=CC1C2 (stereo unspecified) | -12.3 | -15.6 | 17.5 | 110.9* | 107.4
COc1ccc(NC(C)c2ccccc2)cc1 (stereo unspecified) | 3.2 | -25.9 | 3.1 | 18.3 | .
CC(NC(=O)CN1C(=O)NC2(CCCC2)C1=O)c1ccc(Cl)cc1Cl (stereo unspecified) | . | . | . | . | 115.8
Cc1[nH]n(-c2ccccc2)c(=O)c1/C=N\NC(=O)C1COc2ccccc2O1 (stereo unspecified) | -11.5 | 22.1 | -2.8 | 65.3* | 96.5
O=C(N/N=C/c1cc(Br)cc([N+](=O)[O-])c1O)c1ccc(NC(=O)c2ccc(F)cc2)cc1 | 11.3 | -8.2 | 7.8 | 58.5* | 102.6
CC(C)Oc1ccc(/C(O)=C2/C(=O)C(=O)N(CCN(C)C)C2c2cccs2)cc1 (stereo unspecified) | -9.3 | -4.0 | -3.2 | 2.2 | 87.1
O=C(CC1SC(=O)N(c2ccccc2)C1=O)Nc1ccccc1 (stereo unspecified) | 0.1 | 12.9 | 8.6 | 12.7 | 129.0
Cc1ccc(C(=O)NNC(=S)NC(=O)c2ccccc2)cc1 | 18.0 | -25.5 | 36.1 | 99.1* | 202.7
O=C(Cc1cccs1)NNC(=S)NCc1ccc(Cl)cc1 | -6.3 | -1.6 | 1.4 | -16.9 | 93.8
CCn1c(SCC(=O)Nc2nccs2)nnc1-c1ccccn1 | -0.3 | -3.9 | 3.7 | 4.2 | 101.4
COc1ccccc1CN1C(=NC(=O)C2CCCCC2)SC2CS(=O)(=O)CC21 (stereo unspecified) | 7.3 | 14.1 | 9.9 | 5.0 | 101.2
COc1ccccc1C#Cc1ccc2c(=O)c3ccccc3n(C)c2c1 | -5.6 | 7.0 | -1.0 | 5.5 | 109.2
COc1cccc(-c2c(C(=O)N/N=C/c3ccco3)nnn2-c2nonc2N)c1 | 12.2 | 4.9 | -3.3 | -0.3 | 111.6
Oc1ccc(/C=N/NC(=S)N/N=C/c2ccc(O)cc2)cc1 | 114.7* | -4.9 | -11.0 | 5.2 | 111.4
COc1ccc(C(=O)c2coc3c2C(=O)C(=O)c2ccccc2-3)cc1 | -7.1 | 3.4 | 44.7 | 57.8* | 110.3
CCOCCCn1c(=S)[nH]c2cc(C(=O)NCCc3ccccc3)ccc2c1=O | -1.3 | 3.6 | -18.8 | 4.5 | 100.5
O=S(=O)(Nc1cc(Sc2cccc3cccnc23)c(O)c2ccccc12)c1ccccc1 | -0.8 | -36.2 | -33.3 | 91.4* | .
CC(OC(=O)CC1CCCCC1)C(=O)Nc1cccc(C#N)c1 (stereo unspecified) | -10.9 | 28.8 | -9.7 | 2.2 | 99.9
COc1ccc(-c2nc(-c3ccc4c(c3)OCO4)[nH]c2-c2ccc(OC)cc2)cc1 | -3.4 | -5.1 | 21.3 | 55.5* | 94.7
O=C(N/N=C/c1c(O)n(-c2ccccc2Cl)c(=O)c2ccccc12)C1COc2ccccc2O1 (stereo unspecified) | -10.7 | 1.9 | -7.8 | 78.6* | 76.4
CCn1c(-c2cc(-c3ccc(C)c(C)c3)nc3ccccc23)n[nH]c1=S | 5.1 | -9.1 | 17.4 | 12.4 | 103.0
O=C(/C=C\c1ccc(-c2cccc([N+](=O)[O-])c2)o1)N1CCOCC1 | -22.3 | -5.6 | 97.4* | -6.4 | 100.2
COc1cc([N+](=O)[O-])cc(/C=N/NC(=O)c2cccnc2)c1O | -0.8 | 10.5 | 8.6 | 88.1* | 80.3
